Source: the supplement of paper PMC10849652
Of roughly 8,800 targets only a part is listed; those with a hit were picked by preference. About 0.5% of all pairs of compound and target were hits. A number with no mark means an inactive call.

Assays:
Test in all cases: log2 fold change, soluble protein after heating vs DMSO (PISA); higher = thermal stabilisation; K562 lysate, 10 uM; active = over 0.2 and 3.5 SD of the protein, either way, in both replicates (recomputed)
erlotinib = compound: C#Cc1cccc(Nc2ncnc3cc(OCCOC)c(OCCOC)cc23)c1 [erlotinib]
Outline: (§1)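 Soluble protein was defined as the supernatant remaining after 21,000xg for 90 min, following pooling of heated aliquots and adjustment to 0.5% NP-40 at 4°C. Before that, crude K562 extract at 1 mg/mL protein in PBS pH 7.4 with 1 mM MgCl2 was treated with 10 μM compound for 30 min and heated for 3 min across 48°C-58°C. Quantification used TMTpro 16plex LC-MS/MS with channel sums equalised, and values are log-two fold changes in thermal stability relative to solvent controls from duplicates.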

[1] = compound: C/C(=N\NC(=O)C1=CC(=CC=C1)S(=O)(=O)N2CCOCC2)/C3=C(C=CC(=C3)Cl)O
Outline: as §1

[2] = compound: C1=CC(=CC=C1C2=NC3=C(N2)C=C(C=C3)C(=O)N)OC4=CC=C(C=C4)Cl
Outline: as §1

[3] = compound: C1=CC2=C(C=CC(=C2)/C=C\3/C(=O)NC(=NCC4=CC=CS4)S3)N=C1
Outline: as §1

[4] = compound: C1=CC2=NC=CN=C2C=C1/C=C/3\C(=O)NC(=O)S3
Outline: as §1

[5] = compound: C1=CC=C(C=C1)C2=NC(=C(N2)C3=CC=NC=C3)C4=CC(=C(C=C4)Cl)O
Outline: as §1

[6] = compound: C1=CC=C2C(=C1)C3=NNC4=CC=CC(=C43)C2=O
Outline: as §1

[7] = compound: C1CCN(C1)C(=O)NC2=CC=CC(=C2)NC3=NC=C(C(=N3)NCCC4=CN=CN4)Br
Outline: as §1

[8] = compound: C1CN(CCC1(CC2=CC=C(C=C2)Cl)N)C3=NC=NC4=C3C=CN4
Outline: as §1

IRAK-1-4 Inhibitor I = compound: C1COCCN1CCN2C3=CC=CC=C3N=C2NC(=O)C4=CC(=CC=C4)[N+](=O)[O-] [IRAK-1-4 Inhibitor I]
Outline: as §1

ibrutinib = compound: C=CC(=O)N1CCC[C@@H](n2nc(-c3ccc(Oc4ccccc4)cc3)c3c(N)ncnc32)C1 [ibrutinib]
Outline: as §1

[9] = compound: CC(=O)c1cnc2ccc(-c3cc(Cl)c(O)c(Cl)c3)nc2c1N[C@H]1CC[C@H](CN(C)C)CC1
Outline: as §1

ralimetinib = compound: CC(C)(C)Cn1c(N)nc2ccc(-c3[nH]c(C(C)(C)C)nc3-c3ccc(F)cc3)nc21 [ralimetinib]
Outline: as §1

[10] = compound: CC(C)(O)CC(=O)NCCn1ccc2ncnc(Nc3ccc(Oc4cccc(C(F)(F)F)c4)c(Cl)c3)c21
Outline: as §1

[11] = compound: CC(C)C1=C2N=C(C=C(N2N=C1)NCC3=CC=CC=C3)NCCCCCCN
Outline: as §1

[12] = compound: CC1=C(C(CC(=O)N1)C2=CC=C(C=C2)C(F)(F)F)C(=O)NC3=C(C=C4C(=C3)C=NN4)F
Outline: as §1

[13] = compound: CC1=C(C2=C(C=C1)C(=O)C3=CC=CC=C3N2CCCN)C
Outline: as §1

[14] = compound: CC1=C(C=C(C=C1)NC(=O)C2=CC(=CC=C2)C(C)(C)C#N)NC3=CC4=C(C=C3)N=CN(C4=O)C
Outline: as §1

[15] = compound: CC1=C(C=C(C=C1)NC(=O)C2=CC(=CC=C2)N(C)C)NC(=O)C3=CC=C(C=C3)O
Outline: as §1

[16] = compound: CC1=CC=C(C=C1)SC2=C3C=C(SC3=CN=C2)C(=O)N
Outline: as §1

UniProt Q9UHI6, sequence (Q9UHI6 whole entry, looked up): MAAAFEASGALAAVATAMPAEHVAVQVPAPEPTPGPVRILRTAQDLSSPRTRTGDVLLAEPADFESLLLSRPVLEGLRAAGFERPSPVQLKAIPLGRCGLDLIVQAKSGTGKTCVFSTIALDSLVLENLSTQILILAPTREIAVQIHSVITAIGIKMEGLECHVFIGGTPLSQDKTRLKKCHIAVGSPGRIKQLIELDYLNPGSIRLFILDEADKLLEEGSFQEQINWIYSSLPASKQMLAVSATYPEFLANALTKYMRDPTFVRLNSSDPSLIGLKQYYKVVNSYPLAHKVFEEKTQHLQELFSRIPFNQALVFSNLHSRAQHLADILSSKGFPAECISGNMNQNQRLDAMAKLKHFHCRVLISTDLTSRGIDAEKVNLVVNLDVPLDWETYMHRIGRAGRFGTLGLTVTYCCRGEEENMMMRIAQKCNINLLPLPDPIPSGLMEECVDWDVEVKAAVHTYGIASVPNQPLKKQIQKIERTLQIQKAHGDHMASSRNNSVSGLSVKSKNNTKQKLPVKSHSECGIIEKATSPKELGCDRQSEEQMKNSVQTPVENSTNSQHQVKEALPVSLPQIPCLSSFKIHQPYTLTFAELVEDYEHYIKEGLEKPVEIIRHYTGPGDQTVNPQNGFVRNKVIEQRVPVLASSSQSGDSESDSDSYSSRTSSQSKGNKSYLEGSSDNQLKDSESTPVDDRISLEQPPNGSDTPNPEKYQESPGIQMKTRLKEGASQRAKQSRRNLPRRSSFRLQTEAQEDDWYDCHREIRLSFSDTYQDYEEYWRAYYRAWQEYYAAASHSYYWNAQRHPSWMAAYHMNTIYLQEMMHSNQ
UniProt Q96DG6, sequence (Q96DG6 whole entry, looked up): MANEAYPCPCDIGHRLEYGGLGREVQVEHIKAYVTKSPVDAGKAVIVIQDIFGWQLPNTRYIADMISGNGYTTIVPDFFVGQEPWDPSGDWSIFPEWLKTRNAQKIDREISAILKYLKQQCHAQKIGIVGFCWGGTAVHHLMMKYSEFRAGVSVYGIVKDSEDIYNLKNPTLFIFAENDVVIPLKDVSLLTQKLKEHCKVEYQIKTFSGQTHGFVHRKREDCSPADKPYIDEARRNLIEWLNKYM
UniProt Q13057, sequence (Q13057 whole entry, looked up): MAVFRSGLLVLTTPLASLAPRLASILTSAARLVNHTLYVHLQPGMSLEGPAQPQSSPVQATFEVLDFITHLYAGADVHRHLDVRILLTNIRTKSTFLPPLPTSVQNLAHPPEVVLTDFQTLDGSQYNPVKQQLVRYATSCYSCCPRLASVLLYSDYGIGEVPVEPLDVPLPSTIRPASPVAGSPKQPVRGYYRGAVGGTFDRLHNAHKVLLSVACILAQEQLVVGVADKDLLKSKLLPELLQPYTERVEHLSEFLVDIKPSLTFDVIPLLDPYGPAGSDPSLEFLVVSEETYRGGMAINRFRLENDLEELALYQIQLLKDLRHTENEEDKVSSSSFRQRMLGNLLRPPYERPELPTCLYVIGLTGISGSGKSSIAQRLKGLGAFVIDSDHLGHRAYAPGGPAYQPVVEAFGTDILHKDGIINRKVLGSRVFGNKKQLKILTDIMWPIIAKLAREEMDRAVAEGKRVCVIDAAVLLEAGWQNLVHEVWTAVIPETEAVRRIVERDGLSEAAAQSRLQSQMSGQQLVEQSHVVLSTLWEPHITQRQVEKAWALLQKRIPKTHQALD
UniProt Q99828, sequence (Q99828 whole entry, looked up): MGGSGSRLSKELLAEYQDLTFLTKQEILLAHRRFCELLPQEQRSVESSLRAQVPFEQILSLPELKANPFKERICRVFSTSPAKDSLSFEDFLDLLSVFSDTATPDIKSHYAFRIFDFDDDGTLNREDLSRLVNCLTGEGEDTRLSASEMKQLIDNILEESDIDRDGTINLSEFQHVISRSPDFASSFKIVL
UniProt O75208, sequence (O75208 whole entry, looked up): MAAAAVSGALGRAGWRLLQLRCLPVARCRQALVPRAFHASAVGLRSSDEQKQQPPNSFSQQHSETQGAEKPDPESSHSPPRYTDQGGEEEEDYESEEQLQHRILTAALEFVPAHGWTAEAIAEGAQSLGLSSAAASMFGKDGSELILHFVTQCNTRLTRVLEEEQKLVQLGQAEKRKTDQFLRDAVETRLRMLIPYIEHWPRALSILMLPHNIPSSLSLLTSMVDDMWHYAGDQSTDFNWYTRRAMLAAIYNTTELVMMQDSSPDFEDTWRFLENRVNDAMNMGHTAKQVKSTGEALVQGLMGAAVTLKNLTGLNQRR
UniProt Q92796, sequence (Q92796 whole entry, looked up): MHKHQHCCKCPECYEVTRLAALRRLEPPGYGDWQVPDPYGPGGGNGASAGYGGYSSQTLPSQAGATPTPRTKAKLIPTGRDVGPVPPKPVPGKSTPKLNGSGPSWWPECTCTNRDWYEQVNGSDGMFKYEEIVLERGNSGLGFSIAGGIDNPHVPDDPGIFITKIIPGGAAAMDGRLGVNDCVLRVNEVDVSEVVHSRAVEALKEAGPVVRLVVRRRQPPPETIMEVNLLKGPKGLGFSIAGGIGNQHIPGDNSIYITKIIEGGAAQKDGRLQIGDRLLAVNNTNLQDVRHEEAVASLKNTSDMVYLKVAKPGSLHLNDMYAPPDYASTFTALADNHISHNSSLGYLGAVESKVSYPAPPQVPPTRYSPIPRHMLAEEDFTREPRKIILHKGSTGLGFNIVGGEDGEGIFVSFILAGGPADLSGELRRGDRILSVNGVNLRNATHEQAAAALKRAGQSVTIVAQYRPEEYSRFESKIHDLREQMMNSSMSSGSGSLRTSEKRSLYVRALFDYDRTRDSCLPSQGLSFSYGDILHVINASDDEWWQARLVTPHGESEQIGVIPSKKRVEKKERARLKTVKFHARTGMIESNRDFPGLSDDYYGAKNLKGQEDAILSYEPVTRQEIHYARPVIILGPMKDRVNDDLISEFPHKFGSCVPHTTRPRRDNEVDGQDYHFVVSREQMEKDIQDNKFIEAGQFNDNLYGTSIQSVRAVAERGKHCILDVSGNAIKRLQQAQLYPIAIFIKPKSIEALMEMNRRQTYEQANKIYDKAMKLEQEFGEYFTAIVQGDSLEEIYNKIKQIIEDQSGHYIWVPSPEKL
UniProt O14757, sequence (O14757 whole entry, looked up): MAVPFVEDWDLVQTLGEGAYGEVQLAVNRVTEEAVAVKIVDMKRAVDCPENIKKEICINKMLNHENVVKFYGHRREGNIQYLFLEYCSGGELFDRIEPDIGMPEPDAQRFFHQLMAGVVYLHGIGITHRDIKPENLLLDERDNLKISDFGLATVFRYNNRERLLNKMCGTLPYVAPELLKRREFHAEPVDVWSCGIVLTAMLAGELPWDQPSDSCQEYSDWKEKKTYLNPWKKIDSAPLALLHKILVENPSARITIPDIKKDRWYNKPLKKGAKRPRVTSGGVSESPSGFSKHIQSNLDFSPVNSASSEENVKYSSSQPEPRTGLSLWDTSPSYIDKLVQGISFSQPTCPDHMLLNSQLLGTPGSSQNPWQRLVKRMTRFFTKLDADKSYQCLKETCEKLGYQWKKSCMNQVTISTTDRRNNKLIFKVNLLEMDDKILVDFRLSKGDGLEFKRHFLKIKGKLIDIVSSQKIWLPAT
UniProt P99999, sequence (P99999 whole entry, looked up): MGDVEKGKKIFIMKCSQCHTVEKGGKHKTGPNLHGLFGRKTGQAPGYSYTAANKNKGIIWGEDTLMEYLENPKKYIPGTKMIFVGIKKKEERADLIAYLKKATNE
UniProt Q07973, sequence (Q07973 whole entry, looked up): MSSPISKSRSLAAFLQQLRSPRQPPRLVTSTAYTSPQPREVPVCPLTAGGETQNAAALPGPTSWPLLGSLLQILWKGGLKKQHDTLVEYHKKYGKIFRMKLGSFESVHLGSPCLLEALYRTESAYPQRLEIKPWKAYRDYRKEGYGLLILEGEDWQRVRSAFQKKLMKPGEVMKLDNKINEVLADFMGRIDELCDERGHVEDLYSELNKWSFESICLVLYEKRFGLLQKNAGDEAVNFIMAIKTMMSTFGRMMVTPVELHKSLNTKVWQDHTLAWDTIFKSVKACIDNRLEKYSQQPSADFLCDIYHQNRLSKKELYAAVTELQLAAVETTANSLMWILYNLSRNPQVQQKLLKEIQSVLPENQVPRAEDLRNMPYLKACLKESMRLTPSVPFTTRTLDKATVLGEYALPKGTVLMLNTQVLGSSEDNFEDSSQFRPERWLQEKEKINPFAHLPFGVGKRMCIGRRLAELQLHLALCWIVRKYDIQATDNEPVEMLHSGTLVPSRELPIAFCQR
UniProt Q8WUH1, sequence (Q8WUH1 whole entry, looked up): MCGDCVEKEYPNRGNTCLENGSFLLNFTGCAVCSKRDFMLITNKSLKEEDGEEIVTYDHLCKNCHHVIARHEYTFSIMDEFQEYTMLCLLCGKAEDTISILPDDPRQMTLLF
UniProt Q13217, sequence (Q13217 whole entry, looked up): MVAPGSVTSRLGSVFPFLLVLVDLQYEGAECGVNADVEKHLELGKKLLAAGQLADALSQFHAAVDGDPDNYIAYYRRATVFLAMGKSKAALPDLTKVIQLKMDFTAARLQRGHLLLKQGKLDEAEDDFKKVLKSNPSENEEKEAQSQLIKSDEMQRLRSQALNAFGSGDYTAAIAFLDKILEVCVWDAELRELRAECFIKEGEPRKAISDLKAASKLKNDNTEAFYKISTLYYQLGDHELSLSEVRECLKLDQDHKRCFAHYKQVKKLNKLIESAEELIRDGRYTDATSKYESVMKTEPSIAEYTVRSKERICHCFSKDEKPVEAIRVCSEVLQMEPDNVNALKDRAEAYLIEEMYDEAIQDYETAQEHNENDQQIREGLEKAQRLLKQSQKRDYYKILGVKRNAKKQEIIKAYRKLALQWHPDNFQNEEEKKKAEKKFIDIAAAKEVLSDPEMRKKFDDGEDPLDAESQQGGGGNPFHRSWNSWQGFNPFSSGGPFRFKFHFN

Target	log2 fold change (erlotinib)	log2 fold change [1]	log2 fold change [2]	log2 fold change [3]	log2 fold change [4]	log2 fold change [5]	log2 fold change [6]	log2 fold change [7]	log2 fold change [8]	log2 fold change (IRAK-1-4 Inhibitor I)	log2 fold change (ibrutinib)	log2 fold change [9]	log2 fold change (ralimetinib)	log2 fold change [10]	log2 fold change [11]	log2 fold change [12]	log2 fold change [13]	log2 fold change [14]	log2 fold change [15]	log2 fold change [16]
COASY isoform 2 (UniProt Q13057)	0.006	-0.049	-0.044	-0.007	0.022	-0.018	-0.05	-0.019	0.024	-0.019	0.024	-0.015	0.103	0.002	-0.003	0.013	-0.001	-0.013	0.037	0.014
CYP24A1 (UniProt Q07973)	0.015	0.058	0.148	-0.09	-0.083	-0.008	-0.135	-0.05	-0.011	0.07	0.01	-0.036	-0.03	-0.159	0.019	-0.05	-0.051	0.183	0.007	-0.067
CIB1 (UniProt Q99828)	-0.039	0.126	0.013	0.042	-0.227	0.023	0.02	0.045	0.073	0.026	0.096	-0.137	0.004	-0.056	-0.027	0.007	-0.041	0.042	-0.003	-0.066
CHURC1 isoform 2 (UniProt Q8WUH1)	0.05	-0.13	-0.021	-0.003	0.015	0.079	0.002	-0.017	0.058	-0.002	0.055	0.05	0.027	-0.077	0.07	-0.065	0.057	0.085	-0.102	0.004
DEF6 (UniProt Q9H4E7)	0.02	0.07	-0.072	0.067	-0.104	0.016	-0.131	0.05	0	0.019	0.016	-0.007	0.098	-0.014	0.022	0.028	-0.024	-0.026	0.066	-0.001
DLG3 isoform 2 (UniProt Q92796)	-0.048	-0.085	0.073	0.002	-0.046	-0.012	-0.013	0.019	-0.001	-0.056	0.034	0.009	0.124	0.042	-0.005	0.055	-0.009	-0.023	-0.033	0.024
DAZAP1 (UniProt Q96EP5)	-0.017	0.008	0.03	0.023	0.026	0.017	-0.047	0.02	-0.004	0.012	-0.031	-0.011	-0.124	0.133	-0.023	-0.062	-0.015	-0.359 (active)	-0.031	-0.009
CMBL (UniProt Q96DG6)	0.026	0.047	-0.03	-0.031	0.01	-0.002	0.045	0.006	-0.002	0.025	-0.059	0.22 (active)	0.018	-0.009	-0.056	-0.082	0	0.014	-0.04	-0.011
DIAPH3 (UniProt Q9NSV4)	0.042	0.07	-0.022	0.05	0.074	0.045	-0.066	-0.04	-0.082	-0.041	0.012	0.093	0.086	-0.032	-0.066	0.043	0.005	-0.011	0.038	-0.035
COQ9 (UniProt O75208)	-0.015	-0.075	-0.001	0.041	0.046	0	-0.029	-0.02	0.029	-0.011	0.104	0.023	0.015	-0.008	-0.036	0.017	0.007	-0.024	0.037	0
DNAJC3 (UniProt Q13217)	-0.002	-0.057	0.06	0.008	-0.021	-0.032	-0.02	-0.033	-0.047	0.011	0.009	-0.004	-0.022	0.007	-0.021	0.024	0.006	-0.011	-0.054	-0.018
DHRS3 (UniProt O75911)	0.056	0.08	0.047	-0.008	-0.044	0.03	-0.028	-0.007	0.016	0.046	0.064	-0.07	0.048	-0.023	0.034	-0.001	-0.069	-0.015	-0.046	0.045
DDX20 (UniProt Q9UHI6)	0.021	0.048	-0.054	-0.029	-0.005	0.007	0.022	0.032	0.042	-0.015	-0.01	0.017	0.029	-0.029	-0.03	-0.011	0.004	-0.006	0.044	0.01
CYCS (UniProt P99999)	-0.022	-0.121	-0.019	-0.006	0.003	0.008	0.02	0.011	0.002	-0.005	0.027	0.024	0	0.004	-0.016	-0.05	-0.005	0.012	-0.015	0.031
DDX54 isoform 2 (UniProt Q8TDD1)	-0.088	-0.36	-0.038	-0.035	-0.191	-0.001	-0.054	0.069	0.014	-0.058	-0.005	0.006	0.036	0.023	-0.001	0.02	-0.054	-0.054	-0.006	0.013
CHEK1 (UniProt O14757)	-0.048	-0.057	0	0.27 (active)	0.008	0.023	0.06	-0.108	0.02	-0.011	0.019	0.104	0.032	-0.004	-0.003	0.004	0.011	0.026	-0.005	-0.024
